The campaign covered roughly 340,000 compounds. About 1,000 (0.29%) were called active. No stated cut-off is given here; in the data, inconclusive means inhibition above about 29% without an active follow-up result; inactive means below that. Only a sample is shown. Results with a measured potency or affinity are listed apart.
Target: Genome polyprotein (Dengue virus type 2 (strain 16681-PDK53)) (UniProt P29991)
Experiment: Dengue-2 NS5 methyltransferase inhibitors, primary screen, biochemical, confirmation dose response (AID 588689)
Conditions: Dengue-2 NS5 methyltransferase capping enzyme assay, at 25 µM, stronger effect = higher value
[1] = measured here: pilot screen replicate inhibition

Chain of Genome polyprotein (Dengue virus type 2 (strain 16681-PDK53)) (P29991 whole entry, looked up): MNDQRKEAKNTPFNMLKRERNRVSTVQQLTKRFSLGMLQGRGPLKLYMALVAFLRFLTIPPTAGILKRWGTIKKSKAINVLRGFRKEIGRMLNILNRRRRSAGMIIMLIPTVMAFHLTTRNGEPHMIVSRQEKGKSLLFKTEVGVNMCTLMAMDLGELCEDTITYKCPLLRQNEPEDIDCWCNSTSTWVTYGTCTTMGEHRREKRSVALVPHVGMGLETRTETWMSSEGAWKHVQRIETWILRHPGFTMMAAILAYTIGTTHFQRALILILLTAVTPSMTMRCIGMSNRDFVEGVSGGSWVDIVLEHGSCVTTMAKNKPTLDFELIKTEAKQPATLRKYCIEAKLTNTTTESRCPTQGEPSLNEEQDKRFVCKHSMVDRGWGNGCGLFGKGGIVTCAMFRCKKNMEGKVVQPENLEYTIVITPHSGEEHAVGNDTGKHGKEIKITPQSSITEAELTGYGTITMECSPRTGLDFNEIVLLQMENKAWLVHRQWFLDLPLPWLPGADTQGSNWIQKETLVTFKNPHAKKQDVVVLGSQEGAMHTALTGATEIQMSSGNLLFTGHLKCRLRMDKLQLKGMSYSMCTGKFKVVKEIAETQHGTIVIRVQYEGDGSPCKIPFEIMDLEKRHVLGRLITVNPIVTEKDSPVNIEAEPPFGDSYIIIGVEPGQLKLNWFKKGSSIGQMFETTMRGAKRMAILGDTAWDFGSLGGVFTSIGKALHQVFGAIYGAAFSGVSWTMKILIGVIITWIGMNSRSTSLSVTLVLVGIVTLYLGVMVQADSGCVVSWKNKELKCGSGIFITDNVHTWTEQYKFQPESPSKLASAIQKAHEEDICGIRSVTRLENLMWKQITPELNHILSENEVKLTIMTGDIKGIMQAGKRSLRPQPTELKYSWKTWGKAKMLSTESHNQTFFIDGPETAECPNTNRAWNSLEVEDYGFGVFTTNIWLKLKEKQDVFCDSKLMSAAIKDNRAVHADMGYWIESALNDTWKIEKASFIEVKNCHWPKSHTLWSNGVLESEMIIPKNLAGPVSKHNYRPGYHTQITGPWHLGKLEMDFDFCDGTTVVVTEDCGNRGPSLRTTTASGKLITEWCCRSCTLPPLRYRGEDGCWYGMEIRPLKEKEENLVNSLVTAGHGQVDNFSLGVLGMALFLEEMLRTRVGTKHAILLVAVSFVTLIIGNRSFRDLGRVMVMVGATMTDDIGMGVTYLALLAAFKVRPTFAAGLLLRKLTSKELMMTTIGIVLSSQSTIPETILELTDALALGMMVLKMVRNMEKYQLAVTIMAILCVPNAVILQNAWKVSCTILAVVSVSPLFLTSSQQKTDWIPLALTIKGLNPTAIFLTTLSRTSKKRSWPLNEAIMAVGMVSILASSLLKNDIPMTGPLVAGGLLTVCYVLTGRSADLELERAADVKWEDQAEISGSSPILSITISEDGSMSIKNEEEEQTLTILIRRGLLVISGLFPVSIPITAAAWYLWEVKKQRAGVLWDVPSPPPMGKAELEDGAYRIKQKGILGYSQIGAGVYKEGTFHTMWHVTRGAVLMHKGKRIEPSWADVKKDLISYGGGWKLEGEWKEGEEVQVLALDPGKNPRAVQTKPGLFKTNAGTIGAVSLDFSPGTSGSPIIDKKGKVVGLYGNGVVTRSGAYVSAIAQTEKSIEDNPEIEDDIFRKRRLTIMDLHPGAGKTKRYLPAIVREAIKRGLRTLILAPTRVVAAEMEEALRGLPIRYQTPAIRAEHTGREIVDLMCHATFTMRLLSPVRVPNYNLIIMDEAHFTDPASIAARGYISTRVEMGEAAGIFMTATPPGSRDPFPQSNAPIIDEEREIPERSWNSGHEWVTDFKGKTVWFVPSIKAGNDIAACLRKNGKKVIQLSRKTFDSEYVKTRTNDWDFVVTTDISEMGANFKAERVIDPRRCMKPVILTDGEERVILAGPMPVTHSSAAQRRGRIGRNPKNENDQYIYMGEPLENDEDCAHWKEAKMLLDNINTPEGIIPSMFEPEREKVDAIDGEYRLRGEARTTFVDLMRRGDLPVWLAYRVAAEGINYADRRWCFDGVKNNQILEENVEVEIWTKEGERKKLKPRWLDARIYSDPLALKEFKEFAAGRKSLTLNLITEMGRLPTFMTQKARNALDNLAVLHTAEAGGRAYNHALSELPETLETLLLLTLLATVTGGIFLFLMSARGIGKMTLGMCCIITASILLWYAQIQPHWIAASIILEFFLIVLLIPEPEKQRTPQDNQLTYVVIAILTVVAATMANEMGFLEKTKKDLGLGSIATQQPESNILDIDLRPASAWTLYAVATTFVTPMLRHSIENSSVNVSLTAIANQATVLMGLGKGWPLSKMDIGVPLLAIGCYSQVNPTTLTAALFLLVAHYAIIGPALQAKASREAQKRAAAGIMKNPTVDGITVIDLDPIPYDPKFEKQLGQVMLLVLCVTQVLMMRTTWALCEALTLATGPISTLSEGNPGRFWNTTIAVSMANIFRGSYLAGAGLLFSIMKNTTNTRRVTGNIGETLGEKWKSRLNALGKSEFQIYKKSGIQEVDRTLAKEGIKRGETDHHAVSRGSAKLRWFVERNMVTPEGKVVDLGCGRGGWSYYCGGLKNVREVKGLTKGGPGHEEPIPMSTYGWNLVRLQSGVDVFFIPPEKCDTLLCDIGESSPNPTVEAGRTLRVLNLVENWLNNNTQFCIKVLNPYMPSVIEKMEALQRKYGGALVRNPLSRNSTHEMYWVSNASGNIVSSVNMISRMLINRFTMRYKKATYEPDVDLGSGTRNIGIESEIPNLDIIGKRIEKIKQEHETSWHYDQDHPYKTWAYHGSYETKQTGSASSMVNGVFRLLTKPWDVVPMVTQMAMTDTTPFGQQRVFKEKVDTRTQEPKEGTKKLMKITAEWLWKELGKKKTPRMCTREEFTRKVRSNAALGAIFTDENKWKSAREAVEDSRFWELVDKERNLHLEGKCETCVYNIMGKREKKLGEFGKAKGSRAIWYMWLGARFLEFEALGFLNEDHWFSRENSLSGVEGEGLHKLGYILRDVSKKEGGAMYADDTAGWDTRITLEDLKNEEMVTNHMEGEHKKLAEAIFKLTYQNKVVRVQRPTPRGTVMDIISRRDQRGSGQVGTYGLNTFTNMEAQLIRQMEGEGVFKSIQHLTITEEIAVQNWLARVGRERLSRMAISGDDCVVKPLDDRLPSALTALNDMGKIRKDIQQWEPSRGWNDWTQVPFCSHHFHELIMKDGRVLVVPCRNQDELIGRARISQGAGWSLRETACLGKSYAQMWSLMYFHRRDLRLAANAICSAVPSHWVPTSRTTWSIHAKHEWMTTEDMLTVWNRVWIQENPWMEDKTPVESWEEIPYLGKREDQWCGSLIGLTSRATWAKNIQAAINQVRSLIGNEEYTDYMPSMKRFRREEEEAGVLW

Q: For Cc1cc[n+](-c2ccccc2)c2ccccc12, which inhibition is on record?
A: -10.7% (inactive)

Q: O=C(CSCc1c(F)cccc1Cl)NCc1ccco1 was tested. Which inhibition did it give?
A: -1.37% (inactive)

Q: CCN(CC)S(=O)(=O)c1ccc(C(=O)NCC2CCCCC2)cc1 was tested. Which inhibition did it give?
A: 2.49% (inactive)

Q: With O=C(Nc1ccc(F)cc1)c1cc2cc(Cl)ccc2[nH]1 as the compound, how does the inhibition read?
A: 1.32% (inactive)

Q: COc1ccc(-c2ccc(SCC(=O)N3CC(=O)Nc4ccccc43)nn2)cc1 was tested. Which inhibition did it give?
A: -4.15% (inactive)

Q: CCn1cc(/C=C/C(=O)NCc2c(C)nn(C)c2C)cn1 was tested. Which inhibition did it give?
A: -7.26% (inactive)

Q: Which inhibition does the source give for O=C1NC(=S)S/C1=C\c1ccc2ccccc2c1 here?
A: -15.5% (inactive)

Q: Cc1ccc(OCCN2C(=O)c3ccccc3C2=O)c(C)c1 was tested. Which inhibition did it give?
A: 1.61% (inactive)

Q: With COc1ccccc1OCCCOc1cccc(/C=C2\SC(=O)NC2=O)c1 as the compound, how does the inhibition read?
A: -1.96% (inactive)

Q: And the inhibition [1]?
A: 6.37%

Q: How did the inhibition turn out when O=C1NC(=O)/C(=C/c2cccc(O)c2)N1 was run?
A: 1.96% (inactive)

Q: With O=C1NC(=S)N/C1=C/c1ccc2ccccc2c1 as the compound, how does the inhibition read?
A: 5.93% (inactive)

Q: And the inhibition [1]?
A: 2.73%

Q: Which inhibition does the source give for C(=N\n1cnnc1)/c1cccc(OCCOc2ccccc2)c1 here?
A: -9.55% (inactive)

Q: For CNC(=O)NC(=O)CSc1nc2cc(C(=O)OC)ccc2c(=O)n1-c1ccccc1, which inhibition is on record?
A: -2.77% (inactive)

Q: Which inhibition does the source give for COc1ccc2nc(C)cc(SCC(NC(C)=O)C(=O)OC(C)C)c2c1 (centres undefined) here?
A: 0.78% (inactive)

Q: For COc1ccccc1C(=O)Nc1ncc2c(n1)CC(c1ccco1)CC2=O (centres undefined), which inhibition is on record?
A: -1.36% (inactive)

Q: With O=C(NCc1ccccn1)c1cc(S(=O)(=O)N2CCCCCC2)ccc1Cl as the compound, how does the inhibition read?
A: 1.3% (inactive)

Q: COc1cc(C(=O)O/N=C2\C=CC(=O)C(C)=C2)cc(OC)c1OC was tested. Which inhibition did it give?
A: -39% (inactive)

Q: With Oc1ccc(/C=N/N2CCN(C3c4ccccc4-c4ccccc43)CC2)cc1 as the compound, how does the inhibition read?
A: -2.06% (inactive)

Q: With COc1ccc(N)c2c1C(=O)c1ccccc1C2=O as the compound, how does the inhibition read?
A: -1.95% (inactive)

Q: How did the inhibition turn out when COc1ccc(OC)c2c1CCC2=O was run?
A: 0% (inactive)

Q: With CCOc1ccc(S(=O)(=O)N2CCCCC2)cc1NC(=O)C1COc2ccccc2O1 (centres undefined) as the compound, how does the inhibition read?
A: 1.45% (inactive)

Q: For O=C(NCc1ccccc1)c1cnc(Cl)c(Cl)c1, which inhibition is on record?
A: -7.44% (inactive)

Q: With COC(=O)c1ccc(COc2cccnc2[N+](=O)[O-])cc1 as the compound, how does the inhibition read?
A: 0% (inactive)

Q: How did the inhibition turn out when O=C(N/N=C/c1cccc(Cl)c1)C1CCCC1 was run?
A: 0% (inactive)

Q: With O=C(Nc1ccccc1C(=O)O)c1cccc(F)c1 as the compound, how does the inhibition read?
A: 3.35% (inactive)

Q: With Cc1ccc(C(=O)Nc2ccc(O)cc2C(=O)O)cc1 as the compound, how does the inhibition read?
A: -8.03% (inactive)

Q: With O=C(Nc1ccccc1C(=O)Nc1ccccc1C(=O)O)c1ccccc1 as the compound, how does the inhibition read?
A: 2.59% (inactive)

Q: How did the inhibition turn out when O=C(Nc1ccccc1C(=O)O)c1cccc(S(=O)(=O)Nc2ccc(Br)cc2)c1 was run?
A: 22.4% (inactive)

Q: Which inhibition does the source give for O=C(Nc1ccccc1C(=O)O)c1ccccc1 here?
A: -0.69% (inactive)

Q: CC(=O)Nc1cccc(C(=O)Nc2ccccc2C(=O)O)c1 was tested. Which inhibition did it give?
A: 3.9% (inactive)

Q: With Cc1ccc(C(=O)Nc2ccccc2C(=O)O)cc1S(=O)(=O)Nc1ccccc1 as the compound, how does the inhibition read?
A: 3.97% (inactive)

Q: For Cc1cccc(C(=O)Nc2ccc(O)cc2C(=O)O)c1, which inhibition is on record?
A: 14.3% (inactive)

Source: PubChem BioAssay AID588689 (Southern Research Specialized Biocontainment Screening …, 2011)
